# Compound activity deposited in PubChem BioAssay by Emory University Molecular Libraries Screening Center.
# Only a selection was taken, and hits are over-represented in it overall.
# 14-3-3g Raf – 14-3-3 gamma protein interaction modulation; P61981; FP, 14-3-3gamma / TMR-pS259-Raf peptide binding; inhibition, % at 40 µM; actives 0.19% (n = 160,000); in the data active = inhibition above about 30%;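 also: 0% = protein plus tracer without compound and 100% = blank with tracer alone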
# Target sequence (P61981 whole entry, looked up): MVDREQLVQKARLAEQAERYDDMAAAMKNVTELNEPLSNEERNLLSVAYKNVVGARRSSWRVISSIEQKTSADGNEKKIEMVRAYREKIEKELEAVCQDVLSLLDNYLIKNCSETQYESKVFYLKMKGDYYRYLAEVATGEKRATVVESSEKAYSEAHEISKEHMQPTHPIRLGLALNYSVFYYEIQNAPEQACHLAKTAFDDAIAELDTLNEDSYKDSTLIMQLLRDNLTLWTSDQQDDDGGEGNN
# * hit, by the source's call.
SMILES,14-3-3g Raf
Cc1cccc(C(=O)Nc2ccc(O)cc2)c1,2
CCOC(=O)CCCSc1nc2sc(C)c(C)c2c(=O)n1-c1ccccc1,44*
CN1c2ccccc2C(C)(C)C12C=Nc1c(ccc3ccccc13)O2 (configuration not stated),84*
CCn1cc(C(=O)NCc2ccco2)c(=O)c2cc(S(=O)(=O)N3CCCCCC3)ccc21,-2
Cc1ccc(N=Cc2ccccc2O)c(C(=O)c2ccccc2)c1,-2
Nc1c(C(=O)c2ccccc2)sc2nc(-c3ccccc3)cc(C(F)(F)F)c12,60*
CCSc1nnc2c(n1)OC(c1ccc(C(=O)O)cc1)Nc1ccccc1-2 (configuration not stated),3
O=C(c1ccc(F)cc1)N1CCC(O)(c2cccnc2)CC1,-1
COCCNc1ncnc2ccccc12,31*
COc1ccc(-n2c(=O)c3c4c(sc3n(Cc3cccc([N+](=O)[O-])c3)c2=O)CCC4)c(OC)c1,-35
CCN1/C(=C/c2ccc3cc(OC)ccc3[n+]2CC)Sc2ccc(Cl)cc21,12
CCOc1ccc(N2C(=O)Nc3ccc(Br)cc3C2(O)C(=O)NCc2ccccc2OC)cc1 (configuration not stated),5
c1ccc(SCCN2CCOCC2)cc1,-2
C=CCSc1nnc2c(n1)OC(c1ccc(N(C)C)cc1)Nc1ccccc1-2 (configuration not stated),38*
CN(C(=O)c1ccc2c(c1N)C(=O)c1ccccc1C2=O)c1ccccc1,132*
CC(=O)c1c(C)[nH]c(C(=O)Nc2cc(C)ccc2C)c1C,-8
CC(=O)Nc1ccc(S(=O)(=O)N2CCCCC2c2cccnc2)cc1 (configuration not stated),-4
CCCSc1nnc(Cc2cc(=O)[nH]c(=O)[nH]2)n1-c1ccc(F)cc1,1
CCSc1nnc2c(n1)OC(c1ccc(C)cc1)Nc1ccccc1-2 (configuration not stated),5
Cc1ccc(N(C)S(=O)(=O)c2ccc3[nH]cc(C(=O)NCc4ccccn4)c(=O)c3c2)cc1C,-3
O=C(O)c1[nH]ncc1[N+](=O)[O-],0
COc1ccccc1NC(=O)Cn1c(=O)n(-c2ccc(Cl)cc2)c(=O)c2c(C)c(C)sc21,-5
O=C(Oc1ccc(OC(=O)c2cccnc2)cc1)c1cccnc1,-29
O=C(Nc1ccc(I)cc1)c1sc2ccccc2c1Cl,-23
O=C(C1=C(O)C(=O)N(c2nncs2)C1c1cccc(Br)c1)c1cccs1 (configuration not stated),84*
SMILES,14-3-3g Raf
Cc1c(Cl)c(C)c([N+](=O)[O-])c(O)c1C=Nc1ccc(C(=O)O)cc1,45*
O=C(Cn1cnc2ccccc2c1=O)NCCC(=O)Nc1cccc(Cl)c1,-6
O=c1c2sccc2nc(SCc2ccc([N+](=O)[O-])cc2)n1CCc1ccccc1,0
O=C(Cn1cc2c(n1)CCCC2)NCc1ccccn1,67*
Cc1ccc2cc3cc(C(=O)N4CC(C)CC(C)C4)oc3nc2c1 (configuration not stated),-4
CCOc1ccc(N(C)S(=O)(=O)c2ccc3[nH]cc(C(=O)NCc4ccccc4)c(=O)c3c2)cc1,-12
CCOc1ccccc1NC(=O)CSc1nc2c(c(=O)n1Cc1ccccc1)SC(C)C2 (configuration not stated),0
CC1=C(C(=O)Nc2cccc(C(F)(F)F)c2)C(c2cccs2)C2=C(CCCC2=O)N1 (configuration not stated),-19
CN(C(=O)c1ccc2c(c1)C(=O)c1ccccc1-2)c1ccc([N+](=O)[O-])cc1,-3
COc1ccc(S(=O)(=O)n2c(SCC(=O)NC3CCCCC3)nc3ccccc32)cc1,-4
Cc1cccc(C)c1N1C(=O)c2ccc([N+](=O)[O-])c3c([N+](=O)[O-])ccc(c23)C1=O,-20
COC(=O)c1cnoc1N,1
COCCCNC(=O)c1cccn2c(=O)c3cc4ccccc4cc3nc12,-12
CCc1c(C(=O)NCc2cccs2)[nH]c(C)c1C(C)=O,-12
COC(=O)C1=C(C)NC2=C(C(=O)CC(c3cccc(OC)c3)C2)C1c1ccc(C)o1 (configuration not stated),-7
Cc1ccc(S(=O)(=O)Nc2cc(C(=O)NCCc3ccccc3)ccc2N2CCCC2)cc1,-21
O=[N+]([O-])c1nn(-c2ccc3c(c2)OCCO3)n(O)c1=NCCc1ccccc1,-12
CCCOc1ccc(C2C(=O)N(C3CCC(C)CC3)CC(=O)N2Cc2cccs2)cc1OC (configuration not stated),-5
COc1cc2c(cc1OC)C(COc1ccc3c(C)cc(=O)oc3c1)N(C(=O)c1cccc([N+](=O)[O-])c1C)CC2 (configuration not stated),2
CCOc1ccc(C2Nc3ccccc3-c3nnc(SCC)nc3O2)cc1 (configuration not stated),0
COc1ccccc1-n1c(C)nc2cc(C(=O)O)ccc21,40*
COc1cc(Cl)c(C)cc1NC(=O)Cn1cnc2sc(C)c(S(=O)(=O)N3CCC(C)CC3)c2c1=O,-11
COC(=O)c1c(N2C(=O)C3ON(c4ccccc4)C(c4ccc(C)cc4)C3C2=O)sc(C)c1C (configuration not stated),-4
CSc1nnc2c(n1)OC(c1ccsc1)Nc1ccccc1-2 (configuration not stated),-3
CC(=O)Nc1ccccc1C(=O)C(=O)N1CCCCC1,-12
SMILES,14-3-3g Raf
Cn1c(=O)c(NCCO)c2c3c(cccc31)C(=O)c1ccccc1-2,168*
Nc1ccc(C(=O)Nc2ccc(N)cc2N)cc1,-33
COc1cc2c(cc1OC)C(COc1cccc(C(F)(F)F)c1)N(C(=O)c1ccc(S(=O)(=O)N3CCOCC3)cc1)CC2 (configuration not stated),0
O=C(Nc1nc(-c2ccc3ccccc3c2)cs1)c1ccccc1Br,-15
Cc1ccc(C(=O)NCCNC(=O)c2ccc(C)cc2)cc1,-292
N#CCc1ccc(NC(=O)COc2ccc3ccccc3c2)cc1,-9
O=C1c2ccccc2C(=O)c2c1ccc(C(=O)N1CCCC1)c2NCCO,-244
COc1cc(C2N(C)c3ccccc3-c3nc4ccccc4n32)cc(OC)c1OC (configuration not stated),-4
CCCSc1ncnc2c1sc1nc3c(cc12)COC(C)(C)C3,-7
CCc1ccccc1N(C)S(=O)(=O)c1ccc2[nH]cc(C(=O)O)c(=O)c2c1,63*
O=C(O)Cn1cccc([N+](=O)[O-])c1=O,-1
O=C(O)c1ccc(COc2ccc3ccc(=O)oc3c2)o1,-4
Cc1c(Cl)cccc1-c1ccc(C(=O)Nc2ccc(Cl)c([N+](=O)[O-])c2)o1,-7
O=[N+]([O-])c1ccc(-c2nc3cc([N+](=O)[O-])ccc3o2)cc1,-5
NC(=O)CN1CCOCCOCCN(CC(N)=O)CCOCC1,-4
CCc1ccc(NS(=O)(=O)c2ccc3[nH]cc(C(=O)NCc4ccccn4)c(=O)c3c2)cc1,172*
CCCCCCCNc1c2c3c(cccc3n(C)c1=O)C(=O)c1ccccc1-2,16
CCOC(=O)C1=C(C)NC(C)=C(C(=O)OCC)C1c1ccc(-c2ccccc2Cl)o1,-19
Cc1ncc(CO)c2cc(C(=O)Nc3cccc(C(F)(F)F)c3)c(=Nc3ccc([N+](=O)[O-])cc3)oc12,-10
